This is a sample that favours compounds with a hit; in the whole collection about 10% have one here.
GLS inhibitor = blocks human kidney-isoform glutaminase activity; Potency, µM (top dose mostly 45.5 µM), for inactives: top-dose activity change, negative = inhibition, actives largely listed as inhibitors; AID 624170; 0.21% of 410,000 active; O94925; GLS enzymatic activity, qHTS titration; further: on the % scale 0 is the no-effect control and ±100 the full control effect
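Human kidney-isoform GLS in 45 mM KH2PO4 pH 8.2, 0.02% Tween-20, with compound, started with 1mM L-Glutamine (added stock). Glutamate oxidase/HRP/Amplex red coupled fluorescence read at start and after 30 min at RT.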
G9a inh = inhibitors of human histone lysine methyltransferase G9a | Q96KQ7 | G9a H3K9 monomethylation, AlphaScreen, 2 h | Potency, µM (series often up to 102 µM), for inactives: at the top dose activity, negative = inhibition, usual class: inhibitors | 8.8% of 350,000 active; further: on the % scale 0 is the no-effect control and ±100 the full control effect; nearly all actives have a fitted effect of over 75% in size
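Using a bead-based AlphaScreen, monomethylated H3K9 product from 2 h room-temperature reactions (G9a 20 nM, peptide 500 nM, SAM 20 uM) was detected with 0.5 ug/mL rabbit anti-H3K9me1 antibody.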
JMJD2A Tudor = JMJD2A Tudor domain (human) inhibition | 4.4% of 390,000 active | Potency, µM (series often up to 114 µM), without a hit: top-dose activity change, negative = inhibition, actives largely listed as inhibitors | AlphaScreen JMJD2A-Tudor / H3K4me3 peptide binding | O75164; further: on the % scale 0 is the no-effect control and ±100 the full control effect; nearly all actives have a fitted effect of over 50% in size
HP1b chromo inh = inhibitors of HP1-beta chromodomain binding to methylated histone tails; AlphaScreen HP1-beta / biotin-H3K9me3 peptide binding; P83916; Potency, µM (series often up to 114 µM), without a hit: at the highest dose activity change, negative = inhibition, hits mostly inhibitors; 0.56% of 390,000 active; further: nearly all actives have a fitted effect of over 70% in size
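AlphaScreen: HP1-beta (50 nM) preformed 30 min with biotin-H3(1-18)K9me3 peptide (50 nM) in PBS pH 7.4, 0.01% Tween-20. Compound added for 30 min at RT, then streptavidin donor/nickel chelate acceptor beads (10 ug/mL) for 30 min.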
BAZ2B block = inhibitors of human BAZ2B bromodomain. AlphaScreen BAZ2B-H3K14Ac peptide displacement. Potency, µM (highest dose often 114 µM), for the others: at the highest dose activity change, negative = inhibition, usual class: inhibitors. 4.4% of 360,000 active. AID 504333; further: on the % scale 0 is the no-effect control and ±100 the full control effect; nearly all actives have a fitted effect of over 60% in size
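Compounds, titrated to a top concentration of 110 uM, were incubated 30 min at room temperature with preformed BAZ2B/acetyl-K14 H3 peptide complex (50 nM each). Proximity signal was measured by AlphaScreen after 20 min with beads.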
Active calls of the source: *; u = inconclusive; x = no result shown; [ ] = remark or other dose. The call rests on the fitted dose curve; in most records, active means well fitted curve in the direction sought with a large enough effect; inconclusive means small, poorly fitted or top-dose-only effect, or another doubt; inactive means no such curve, though single readings can be large; an effect the other way counts as inactive or inconclusive. Potency means the concentration at half of the fitted maximal effect.

SMILES	GLS inhibitor	G9a inh	JMJD2A Tudor	HP1b chromo inh	BAZ2B block
CCOc1cc(C(=O)Nc2cc3c(cc2N2CCCC2)n(C)c(=O)n3C)cc(OCC)c1OCC	-1%	x	-29%	32%	89µM*
O=C(CCl)Nc1cn(-c2ccccc2)nc1-c1ccc(F)cc1	1%	5%	-11%	33%	x
Cc1ccc(S(=O)(=O)N(CC2CO2)c2cccc([N+](=O)[O-])c2)cc1 (stereo unspecified)	0%	0%	-22%	15%	-4%
C/C(=N\NC(=O)c1ccc(Br)cc1)C1C(=O)c2ccccc2C1=O	23%	-49%[59 µM]	u	-1%	u
O=C(Nc1nnc(-c2ccco2)o1)c1ccc(S(=O)(=O)N2CCCCC2)cc1	1%	x	x	x	x
Cc1ccc(N2C(S)=C(C#N)C(=O)NC2c2ccco2)cc1 (stereo unspecified)	-14%	28µM*	-21%	20%	-17%
COc1ccc(CCC(=O)NCCNC(=O)CCc2ccc(OC)cc2)cc1	-5%	3%[0.501 µM]	-6%	23%	12%
C/C=C/C(=O)Nc1cccc(C2=NOC3(C2)C[C@H](C(N)=O)N(C(=O)c2ccccc2C(=O)c2ccccc2)C3)c1 (stereo partly specified)	x	25%[12.7 µM]	x	x	-9%
CCC(CO)Oc1cc(NCc2cccc(C(F)(F)F)c2)c2ncn(C(C)C)c2c1 (stereo unspecified)	7%	x	u	25%	x
COCCCNC(=O)CCSc1ccc(Cl)cc1	7%	21%	-7%	20%	28%
CC1CCCCN1S(=O)(=O)c1ccc(C(=O)Nc2nnc(C3CC3)o2)cc1 (stereo unspecified)	-1%	-1%	-33%	43%	50µM*
c1ccc2c(c1)nc(NCCN1CCOCC1)c1nncn12	-6%	50µM*	-8%	39%	12%
CC(=O)Nc1sc2c(c1C#N)CCC(C)C2 (stereo unspecified)	1%	16%	-25%	10%	-27%
NC(=O)c1ccsc1NC(=O)c1ccc2c(c1)CCCC2	-1%	9%	-14%	43%	-5%
COc1cc(CN2CCCC(C(=O)c3ccc4c5c(cccc35)CC4)C2)cc(OC)c1O (stereo unspecified)	19%	32µM*	u	-20%	40µM*
CC1C(=O)N2CCCc3cc(S(=O)(=O)Nc4ccccc4C(N)=O)cc1c32 (stereo unspecified)	2%	45µM*	-10%	11%	-1%
CC1(C)Cc2c(C#N)c(NC3CCCCC3)nc(-c3ccco3)c2CO1	x	11µM*	x	x	5%
O=C1Cc2cc(NS(=O)(=O)c3ccc(Cl)cc3)cc3c2N1CCC3	16%	4%	-19%	16%	2%
COc1cc(NC(=O)CCC(=O)O)nc(OC)n1	1%	18%	-13%	22%	3%
CCOC(=O)NC(N(O)c1cccc(Cl)c1)C(Cl)(Cl)Cl (stereo unspecified)	0%	40µM*	-26%	-11%	-29%
c1ccc2c(c1)CCN(c1nc3ccccc3n3cnnc13)C2	-3%	50µM*	u	6%	-2%
CCC(Sc1nccn1C)C(=O)Nc1cccc2ccccc12 (stereo unspecified)	6%	-12%[59 µM]	-9%	5%	-9%
Cc1sc(NC(=O)c2cccs2)c(C(N)=O)c1C	0%	4µM*	-21%	u	-6%
O=C1CCCN1c1ccc(S(=O)(=O)N2CCN(c3ccccc3)CC2)cc1	-5%	x	-2%[11.4 µM]	48%	-16%
Cc1ccc(CN2CCC(C(=O)NCCC(C)C)CC2)o1	-2%	32µM*	45µM*	u	u
C/C(=N\Nc1ccccc1)c1cccc(N)c1	-12%	8.9µM*	u	u	u
O=C1OC(c2ccc(F)cc2)=C/C1=C\c1ccc([N+](=O)[O-])o1	x	10µM*	x	x	45µM*
O=C(CSCc1ccc(F)cc1)NCc1ccco1	1%	u	-17%	44%	7%
CCN(Cc1nc2cc(Cl)ccc2c(=O)[nH]1)C(=O)CN1C(=O)NC2(CCCCC2C)C1=O (stereo unspecified)	1%	50µM*	-18%	-1%	-4%

Bioassay records deposited in PubChem by National Center for Advancing Translational Sciences (NCATS).
